Compounds with a hit are over-represented: about 5.7% of the library has one in this group of screens.
HT1080 IDH1KD tx: HT-1080 IDH1 knockdown cell toxicity (counter line). HT-1080 IDH1 knockdown viability, ATP luminescence, 48 h. Potency, µM (top dose mostly 46.1 µM), for the others: at the highest dose activity, negative = toxicity, actives largely listed as cytotoxic. 2% of 360,000 active. AID 686971;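 also: 0% = DMSO wells and -100% = cell-free medium wells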
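Cytotoxicity counter-line: IDH1KD HT-1080, 48 h, CellTiter-Glo. Curves classed by r2, magnitude and activity.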
KB-V1 cytotox: kills drug-selected multidrug resistant KB-V1 cells | KB-V1 MDR cells viability, CellTiter-Glo, 72 h | Potency, µM (top dose mostly 46.1 µM), usual class: cytotoxic | 3.4% of 400,000 active | AID 1347076; also: nearly all actives have a fitted effect of over 60% in size
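Cytotoxicity via CellTiter-Glo luminescence after 72 h compound exposure at 37 degrees C. Cells: drug-selected KB-V1 line, DMEM phenol-red free plus 10% FBS. Compounds tested at multiple concentrations; normalized data fitted to concentration-effect curves.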
KB-3-1 cytotox: kills parental KB-3-1 adenocarcinoma cells; Potency, µM (series often up to 46.1 µM), usual class: cytotoxic; KB-3-1 viability, CellTiter-Glo ATP luminescence, 72 h; 1.4% of 400,000 active; also: nearly all actives have a fitted effect of over 60% in size
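KB-3-1 parental drug-naive adenocarcinoma cells in DMEM/10% FBS, incubated 72 h at 37 C with pin-transferred compounds across a concentration series. Viability by CellTiter-Glo luminescence; concentration-response curves fitted after normalization.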
HT1080-NT tox: kills 2HG-producing HT-1080-NT fibrosarcoma cells; AID 686970; Potency, µM (doses to about 46.1 µM), without a hit: at the top dose activity, negative = less viability, usual class: cytotoxic; 1.6% of 360,000 active; HT-1080-NT fibrosarcoma viability, CellTiter-Glo ATP luminescence, 48 h;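 also: NT is the 2HG producing partner of a matched IDH1 knockdown line; 0% = DMSO-treated cells and -100% = media-only wells without cells; nearly all actives have a fitted effect of over 55% in size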
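Toxicity toward the 2HG-producing NT line was scored as %Activity, normalised to DMSO and no-cell wells, from CellTiter-Glo luminescence after 48 hours' treatment.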
Starred values were filed as active, the others as inactive; i = inactive; ? = inconclusive; . = not tested or not shown; [ ] = dose if it differs, or a comment. Calls follow the shape of the dose curve; as a rule, active = well fitted curve in the direction sought with a large enough effect; inconclusive = small, poorly fitted or top-dose-only effect, or another doubt; inactive = no such curve, though single readings can be large; an effect the other way counts as inactive or inconclusive. Unless noted, % is scaled to controls: 0 for no effect and ±100 for the full control effect; potency is read from the fitted curve at half-maximal effect.

SMILES | HT1080 IDH1KD tx | KB-V1 cytotox | KB-3-1 cytotox | HT1080-NT tox
CCc1nc(SCC(=O)NC2CCCC2)c2oc3ccccc3c2n1 | 4% | ? | i | 9%
O=C(COc1ccccc1)Nc1ccc(S(=O)(=O)N2CCCCCC2)cc1 | -17% | 16µM* | i | 0%
Cc1ccc(NNC(=O)c2c(C)noc2C)cc1Cl | ? | i | i | -13%
CC(=O)Nc1ccc(S(=O)(=O)N2CCSc3ccccc32)cc1 | 13µM* | i | 5.8µM* | 21µM*
Cc1ccc(OCC(=O)Nc2cc(-c3nc4cc(Cl)ccc4o3)ccc2C)c(C)c1 | . | i | i | .
COc1ccc(-c2nc3cc(C(C)C)ccc3o2)cc1NC(=O)COc1ccc(C)cc1C | . | i | i | .
COc1cccc(-n2cc(CN(C)Cc3nc(Cc4cccc(F)c4)no3)cn2)c1 | -2% | i | i | -1%
CC[n+]1ccc(/C=C/c2c[nH]c3ccccc23)cc1 | -28% | i | 1.8µM* | ?
COc1ccc(O)c(/C=N/n2c(-c3ccco3)csc2=Nc2cccnc2)c1 | -7% | i | i | -18%
Cc1cccc2cc(C#N)c(NCCNS(=O)(=O)c3ccc4c(c3)OCCO4)nc12 | -27% | 23µM* | i | -25%
Cn1c(=O)c2cc(NC(=O)Cc3cccnc3)ccc2n1-c1ccc2ccccc2c1 | 18µM* | ? | ? | ?
CC(CN(C)C)CN1c2ccccc2Sc2ccccc21 (configuration not stated) | ? | 18µM* | i | 16µM*
COc1ccc(N2C(=O)c3ccc(C(=O)OC(C)C)cc3C2=O)cc1 | 0% | i | 18µM* | -23%
CCCCCn1ccc(=N)cc1 | -19% | i | i | -11%
Cc1ccc(CNC(=O)CCc2c(C)nc3c4c(C)cc(C)nc4nn3c2C)cc1 | . | i | i | .
CC1CCN(c2ccc(NC(=O)c3cccnc3)cc2)CC1 | 18% | 18µM* | i | 21%
c1cnc(N2CCN(c3nc4ccccc4n4cnnc34)CC2)nc1 | 5% | 7.3µM* | ? | 2%
O=C(N/N=C/c1sc(=O)[nH]c1-[n+]1ccc2ccccc2c1)c1ccccc1[O-] | -20% | ? | 8.2µM* | -19%
Cc1cccc2cc3c(N)c(C#N)sc3nc12 | 17% | 1.5µM* | ? | 19%
Cc1ccc(/C=C2/CNC/C(=C/c3ccc(C)cc3)C2=O)cc1 | 23µM* | 4.1µM* | 3.3µM* | 15µM*
CCOCCCN(C(=O)c1ccco1)C(C(=O)NC1CCCC1)c1cccc(OC)c1OC (configuration not stated) | -11% | 16µM* | i | 1%
COc1ccc(C2NC(=O)N(C)C3=C2C(=O)N(c2ccc(Br)cc2)C3)cc1 (configuration not stated) | . | i | i | .
Cc1ccn2c(NC(=O)C(C)(C)Oc3ccc(Cl)cc3)c(-c3cccs3)nc2c1 | ? | i | 26µM* | ?
Cc1ccc(CNC(=O)c2c(O)nc3ccccn3c2=O)cc1 | . | ? | i | .
CN1CCN(c2ccccc2NC(=O)c2ccc(OCc3ccccc3)cc2)CC1 | 23µM* | ? | ? | ?
SMILES | HT1080 IDH1KD tx | KB-V1 cytotox | KB-3-1 cytotox | HT1080-NT tox
Cc1cccc2cc(/C=N/NC(=O)CN3CCOCC3)c(Cl)nc12 | 1% | 18µM* | i | 2%
CC(=O)N1c2ccc(S(=O)(=O)Nc3ccc(C)c(C)c3)cc2CC1C (configuration not stated) | . | i | i | .
CCCc1ccc(-c2cc(C(=O)N/N=C/c3ccc([N+](=O)[O-])o3)c3ccccc3n2)cc1 | 6.5µM* | 8.2µM* | 12µM* | 7.3µM*
Cc1ccc(C)c(S(=O)(=O)N2CCN(C(=O)C3CCN(c4ncnc5sc(C)c(C)c45)CC3)CC2)c1 | -10% | ? | 23µM* | 5%
Cc1ccc(C)c(S(=O)(=O)N2CCCOC2CNC(=O)C(=O)NCCc2ccco2)c1 (configuration not stated) | -13% | ? | i | 1%
CCn1c(=O)cc(OCC(=O)Nc2cc(OC)c(OC)c(OC)c2)c2ccccc21 | . | i | i | .
Cc1ccc2nc(-c3ccc(Cl)cc3)cc(C(=O)OCC(=O)c3ccccc3)c2c1 | . | ? | i | .
Cc1[nH]c2ccccc2c1N=Nc1ccc(F)cc1 | ? | i | i | 21µM*
COc1cc(C(=O)Nc2cccc(S(=O)(=O)N3CCCC3)c2)cc(OC)c1C | -9% | 23µM* | ? | -3%
c1ccc(-c2cc3nc(NCc4cccs4)nc(NCc4ccc5occc5c4)c3s2)cc1 | 18µM* | ? | ? | 16µM*
NC(Cc1ccc(C(F)(F)F)cc1)c1csc(Nc2ccc(C(=O)c3ccccc3)cc2)n1 (configuration not stated) | ? | 23µM* | ? | ?
CC1=C(C(=O)Nc2cccnc2)C(c2cccc(Br)c2)n2nc(SCc3ccccc3)nc2N1 (configuration not stated) | . | i | i | .
CCOc1ccc(C(=O)NCc2ccccc2)cc1Br | 0% | 18µM* | i | 2%
COc1ccc(C(=O)NC2CCCCCC2)cc1S(=O)(=O)N1CCCc2ccccc21 | 5% | i | ? | 14%
COc1c(C)cc(Br)cc1C(=O)Nc1cccc(NC(=O)c2ccco2)c1 | 9% | 3.3µM* | i | -1%
Cc1ccc(NC(=O)N2CCC(n3c(C)nc4cccnc43)CC2)c(Cl)c1 | . | i | i | .
CC(=NNC(=S)Nc1ccccc1Cl)c1ccccn1 | ? | ? | ? | -27%
COc1ccc(NC(=O)CN2C(=O)C(C)(C)c3cc(S(=O)(=O)N4CCCCC4)ccc32)cc1Cl | . | i | i | .
CCOc1ccccc1C1CC(=O)NC2=C1C(=O)CCC2 (configuration not stated) | 23µM* | ? | ? | ?
O=C(c1cc2ccccc2oc1=O)N(Cc1ccco1)CC1CCCO1 (configuration not stated) | 6% | 12µM* | i | 6%
CCOc1cc(NC(=O)CC(C)C)c(OCC)cc1NC(=O)CCn1nnc2ccccc21 | -1% | 4.1µM* | ? | -1%

Source: PubChem BioAssay (National Center for Advancing Translational Sciences (NCATS))
